# Source: PubChem BioAssay (EPA / NIEHS)
# Several values for one entry are separate records, joined by “and”; a condition that tells them apart may be missing. Identical values can stand only once. Activity calls are given as the source filed them. How the source made its calls: active means hit-call score of the fitted dose curve at least 0.9, where 1 is the maximum; inactive means score below 0.9.
# Read-out: Collagen III, COL3A1 (gene 1281)
# Test: BSK_MyoF_CollagenIII: BioMAP Diversity Plus: MyoF Assay for Collagen III Biomarker Activity (AID 2284239)
# Conditions: primary human lung fibroblasts
# Description: BSK_MyoF is a cell-based, multiplexed-readout assay that uses lung fibroblasts, […], with measurements taken at 24 hours after chemical dosing in a microplate: 96-well plate.BSK_MyoF_CollagenIII is an assay component measured in the BSK_MyoF assay. It measures Collagen III antibody related to regulation of gene expression using ELISA technology.Data from the assay component BSK_MyoF_CollagenIII was analyzed at the endpoint, BSK_MyoF_CollagenIII, in the positive analysis fitting direction relative to DMSO as the negative control and baseline of activity. Using a type of binding reporter, gain or loss-of-signal activity can be used to understand protein changes. To generalize the intended target to other relatable targets, this assay endpoint is annotated to the 'cell adhesion molecules' intended target family, where the subfamily is 'collagen'.
# The levels of cell surface (or secreted, indicated by the prefix "s") biomarker endpoints were measured by ELISA. Overt cytotoxicity to cells in confluent adherent cultures (all systems other than the BT system) was assessed by measuring total protein levels using sulforhodamine B (SRB) staining in parallel cultures at the time of biomarker measurements, indicated as SRB endpoints. For proliferation assays for adherent cell types, individual cell types are cultured at sub-confluence and relative cell numbers quantified by SRB staining at time points optimized for each system (48 h: 3C and CASM3C systems; 72 h: BT and HDF3CGF systems; 96 h: SAg system). SRB was performed by staining cells with 0.1% SRB after fixation with 10% TCA and reading wells at 560 nm.Viability and proliferation of PBMC (T cells) was quantified by Alamar Blue reduction for the SAg and BT systems. For PBMC viability (referred to as PBMC Cytotoxicity within the assay endpoint names), cells were plated (75,000/well in a 96-well plate) and then chemical samples added for 1 h before addition of activators, SEB and TSST-1 (20 ng/mL final concentration each). Cells were incubated for 90 h. Then, Alamar Blue (20 uL/well) (Invitrogen, Cat DAL1100) was added for 6 h, and the plates were read with a fluorescence microplate reader at 546/580 nm (excitation/emission). For PBMC proliferation, cells were plated and activated as above but incubated for only 16 h prior to addition of Alamar Blue. Plates were read after 6 h.
SMILES,outcome,AC50
CCCCCCC(O)CCCCCCCCCCC(=O)OC (stereo not given),inactive,–
Cc1cc(-n2nc3ccc(Cl)cc3n2)c(O)c(C(C)(C)C)c1,inactive,–
CN(C)c1ccc(C(c2ccccc2)c2ccc(N(C)C)cc2)cc1,inactive,–
OC(C(F)(F)F)(C(F)(F)F)C(O)(C(F)(F)F)C(F)(F)F,–,41 µM (active) and 39.5 µM (active)
COC(=O)/C=C\C(=O)OC,inactive,–
CCCCCCCCCCCCCCCCCC[N+](C)(C)C,–,2.73 µM (active)
O=C(C(=O)c1ccccc1)c1ccccc1,inactive,–
CCCCCCCCCC/C=C/C1CC(=O)OC1=O (stereo not given),inactive,–
Cc1cccnc1,inactive,–
CN(C)CCC(c1ccc(Cl)cc1)c1ccccn1 (stereo not given),inactive,–
CC(C)CC(=O)CC(C)CC(C)C (stereo not given),inactive,–
CC[N+](CC)(CC(=O)Nc1c(C)cccc1C)Cc1ccccc1,inactive,–
Oc1cccc2ccccc12,–,5.51 µM (active)
Sc1nc2ccccc2s1,inactive,–
CCCCCCCCCCC1CO1 (stereo not given),–,31.2 µM (active)
